ssDAF12 agonist = activates DAF-12 receptor from parasite S. stercoralis; HEK293 ssDAF-12/GRIP1 lit1-tk-luc reporter, luminescence; % of 3 µM dafachronic acid response; activation, % at 6.8 µM; 370,000 compounds, 1% hits;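 active = activation above the mean over all tested compounds plus 3 SD, cut at about 0.9% in these data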;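 note: 0% = DMSO-only wells and 100% = 3 µM delta7-dafachronic acid wells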
hgDAF-12 ag = agonists of H. glycines DAF-12 nuclear receptor. 370,000 compounds, 1.8% hits. HEK293 GAL4-hgDAF12 UAS-luciferase reporter, agonist luminescence; normalized to butyrate control. activation, % at 6.8 µM;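 active = activation above a cutoff set at the mean of all screened compounds plus 3 SD, cut at about 10% in these data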;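 note: 0% = DMSO wells and 100% = sodium butyrate wells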
DAX1 inh-1 = inhibitors of DAX1 repression of SF-1 activated StAR promoter. inhibition, % at 6.8 µM. AID 652010. 370,000 compounds, 1.1% hits. HEK293T StAR-luciferase reporter, SF-1/DAX-1 repression relief;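 active = inhibition above the mean over all tested compounds plus 3 SD, cut at about 3.6% in these data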;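 note: 0% = DAX-1 cells with DMSO and 100% = cells lacking DAX-1 with DMSO; higher inhibition means more luminescence from relief of DAX-1 repression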
DAX1 inh-2 = inhibitors of human orphan nuclear receptor DAX1 (NR0B1); HEK293 Gal4-DAX1 luciferase reporter, luminescence; inhibition, % at 6.75 µM; 340,000 compounds, 0.99% hits;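 active = inhibition above the mean over all tested compounds plus 3 SD, cut at about 4.2% in these data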;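 note: 0% = DAX1-transfected cells with DMSO and 100% = empty-vector control cells with DMSO; inhibition shows as a rise in luminescence from relieved DAX1 repression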
Target sequence (P51843 207-470 limits assumed): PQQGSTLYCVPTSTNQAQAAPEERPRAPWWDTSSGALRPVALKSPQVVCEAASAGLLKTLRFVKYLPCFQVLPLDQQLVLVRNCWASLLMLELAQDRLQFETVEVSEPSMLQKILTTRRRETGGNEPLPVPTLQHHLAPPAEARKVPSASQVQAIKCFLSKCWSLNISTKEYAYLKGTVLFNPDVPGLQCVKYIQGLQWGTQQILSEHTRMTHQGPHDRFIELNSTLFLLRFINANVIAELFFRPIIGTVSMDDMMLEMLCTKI
hcDAF-12 act = activators of H. contortus DAF-12 nuclear receptor | HEK293 hcDAF-12 lit1-tk-luc reporter, luminescence; 0% DMSO, 100% Δ7-dafachronic acid | 370,000 compounds, 1.4% hits | activation, % at 6.8 µM | AID 652067;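 active = activation above the mean of all tested compounds plus 3 SD, cut at about 5.5% in these data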;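 note: 100% = response to 3 µM Δ7-dafachronic acid high control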
* hit, by the source's call; nt = no result given. The list is not random: actives were taken first. Their share in the collection is about 4.1%.

SMILES	ssDAF12 agonist	hgDAF-12 ag	DAX1 inh-1	DAX1 inh-2	hcDAF-12 act
Cc1cccc(C(=O)N2CCN(c3ccc(N4CCOCC4)nn3)CC2)c1	2.2*	-2.3	-0.6	4.4*	-0.2
Cc1cccc(NC(=O)c2cnc3n(c2=O)CCS3)c1	-1.0	5.9	1.4	1.4	0.1
Nc1nc2ccccc2n1C(=O)c1ccc(F)cc1	-0.2	10.0	3.9*	-2.5	5.5
CCOC(=O)CSc1nc2ccccc2c(=O)n1NC(=O)c1ccccc1	1.1*	11.4*	3.9*	0.1	3.5
O=C(NNS(=O)(=O)c1ccccc1[N+](=O)[O-])c1cccc(Cl)c1	1.1*	-2.2	-0.1	-0.6	-1.3
O=c1c(Cl)c(Nc2cccc(Cl)c2)cnn1-c1nc2ccccc2s1	-0.3	4.4	3.3	2.6	5.9*
CC(C)Oc1c(N2CCOCC2)c(=O)c1=O	-0.8	2.2	0.5	-1.1	1.4
CC(OC(=O)c1ncc(Cl)c(Cl)c1Cl)C(=O)NC1(C#N)CCCCC1 (stereo not drawn)	-0.4	2.3	0.2	0.3	0.8
CCc1ccccc1NC(=O)C/C(C)=N/NC(=O)COc1ccccc1C	-0.6	1.0	0.0	-0.4	0.3
CCCCC(CC(O)COCCC)c1n[nH]c(=S)n1-c1ccccc1 (stereo not drawn)	-1.4	0.7	-0.5	-0.3	-1.6
Cc1cccc(C)c1NC(=O)COC(=O)C1C2CC3OC(=O)C1C3C2 (stereo not drawn)	-1.2	-1.5	-0.2	5.2*	0.2
COc1ccc(-c2ccc(SCc3ccccn3)nn2)cc1OC	-0.2	1.3	0.0	-1.7	0.2
CN(CCc1ccccn1)c1ccccc1	0.0	12.0*	0.3	0.5	6.2*
CC(COc1cccc(Br)c1)CN1CCC(C(O)(c2ccccc2)c2ccccc2)CC1 (stereo not drawn)	-1.8	-1.7	-1.6	nt	-2.4
NC(Cc1ccc2nsnc2c1)C(=O)O (stereo not drawn)	2.9*	-1.0	0.1	1.7	-1.4
c1ccc2c(c1)Cn1c-2nc2ccccc21	0.3	13.2*	2.9	1.4	6.0*
CCCCCCS(=O)[C@H]1CS(=O)(=O)C[C@@H]1S(=O)CCCCCC (stereo partly drawn)	-1.8	17.0*	-0.5	-0.7	-0.9
CCOc1ccc(NC(=O)CN(C)C(=O)c2cc(S(=O)(=O)N3CCCCCC3)ccc2OC)cc1OCC	0.4	1.1	3.9*	0.0	-1.1
CC(C)(C)n1ncc2c(=O)n(CC(=O)NCc3ccccc3Cl)cnc21	0.0	9.5	2.3	-0.3	6.1*
C=CCn1c(C)cc(C(=O)CSc2nnc(C3CC3)n2C2CC2)c1C	-0.2	3.2	4.2*	0.3	-0.2
O=C(c1ccc(F)cc1Cl)N1CCCC(c2nc(-c3cccs3)no2)C1 (stereo not drawn)	-1.2	1.4	-0.1	nt	-2.0
O=C(CSc1nc(-c2ccco2)cc(C(F)(F)F)n1)NCCN1CCOCC1	-1.4	0.1	-0.2	6.0*	-1.9
COc1ccc(C(=O)n2c(N)nc3ccccc32)cc1OC	0.2	9.8	1.1	3.8	0.6
Cc1ccnc(NC(=O)c2cccc(NC(=O)c3ccccc3C)c2)c1	-0.9	-0.8	0.1	1.3	-2.3
COC(=O)CNC(=O)CCc1nnc(C2(c3ccc(Cl)cc3)CCC2)o1	-1.5	2.3	0.7	4.4*	2.0
SMILES	ssDAF12 agonist	hgDAF-12 ag	DAX1 inh-1	DAX1 inh-2	hcDAF-12 act
COc1ccc(/C(C)=N/N2C(C)CCCC2C)c(OC)c1 (stereo not drawn)	-1.3	2.8	0.0	0.2	-1.3
NCCOc1cnn(-c2ccccc2Cl)c(=O)c1Cl	1.0*	0.9	0.3	3.2	2.2
CCN(CCn1cccn1)C(=O)CCc1nnc(C2(c3ccc(Cl)cc3)CCC2)o1	0.2	11.9*	0.8	1.1	1.0
C=CCN1[C@@H](C)COc2cccc(N3CCSCC3)c2S1(=O)=O	-1.7	-1.2	-0.4	nt	-1.0
CCOC(=O)C(=CNNc1c(C)csc1C(=O)OC)C(=O)OCC	-0.4	-0.8	-0.4	0.5	6.3*
c1ccc(-c2ccc(-c3nc(-c4cccnc4)no3)cc2)cc1	-0.2	6.6	3.8*	1.5	2.0
O=C(NCCc1ccccc1)OCc1cn(Cc2cccc(Cl)c2)nn1	-1.6	2.4	0.4	nt	-0.9
COc1cccc(C(=O)NC2=NCCS2)c1	0.8	10.6*	3.0	1.9	4.9
S=C(Nc1ccccc1Cl)N1CCC(c2ccccc2)C1 (stereo not drawn)	-0.5	10.9*	1.6	4.6*	2.2
Nc1ccc(C(=O)OCCc2ccccc2)cc1	0.0	12.8*	1.0	5.1*	1.9
C/C(=N/NC(=O)c1ccc(Br)o1)c1cccc(NC(=O)c2ccc(C)o2)c1	-0.5	9.6	1.4	3.0	1.3
CCCc1cc(C(=O)NCc2cccnc2)no1	-1.0	3.4	0.5	0.6	5.8*
c1ccc(OCc2nc3ccccc3[nH]2)cc1	-0.9	11.0*	2.3	2.6	-0.2
CC(=O)N(CCCN(C)C)CCC(C)CCC=C(C)C (stereo not drawn)	1.1*	-2.8	0.9	-0.4	-0.8
CCN1CCN(c2ccc(NC(=O)c3cccc(F)c3)cc2Cl)CC1	-0.5	12.7*	3.5	0.4	1.1
C#CCOCCOCCOCCNc1nc(N2CCN(C(=O)[C@H](CCCCN)n3cc([C@@H](N)CC(C)C)nn3)CC2)nc(N2CCN(C(=O)[C@H](Cc3cc4ccccc4[nH]3)n3cc([C@@H](N)Cc4ccc(O)cc4)nn3)CC2)n1	nt	nt	nt	-0.4	nt
Cc1ccc(CCNC(=O)C2CCC(=O)N(Cc3ccccc3F)C2)o1 (stereo not drawn)	-0.5	9.8	4.1*	-0.2	4.2
O=C1C[C@@H](c2ccccc2)N=C2N(Cc3ccc4c(c3)OCO4)C/C(=C/c3ccccc3)N12	-2.0	-3.3	-0.3	nt	-3.2
COCCNc1ccc(N2C(=O)C3CCCCC3C2=O)cc1[N+](=O)[O-] (stereo not drawn)	-1.5	3.2	0.2	4.6*	-1.9
OCC(CCc1c[nH]c2ccccc12)c1c[nH]c2ccccc12 (stereo not drawn)	0.6	1.6	-0.9	nt	4.3
CCCCCCn1cc(CN2CC(N3CCN(C)CC3)CS2(=O)=O)nn1 (stereo not drawn)	-0.4	1.3	2.5	nt	1.2
COc1ccc(S[C@]2(C(=O)N3CCCC3)CC(=O)N(c3ccc4c(ccn4C)c3)[C@@H]2c2ccc(OC)cc2)cc1	0.9	-2.9	-0.2	nt	1.7
COc1ccc(C(=O)C2CCCN(C3Cc4ccccc4C3)C2)c(OC)c1 (stereo not drawn)	0.9*	0.0	1.7	-0.1	1.3
Cc1ccc(Cn2c(/C=C/c3ccco3)nc3ccccc32)cc1	-0.5	4.6	-0.1	0.4	6.3*
CN(CCO)c1cccc2c1S(=O)(=O)N(Cc1cn(Cc3ccc(F)cc3)nn1)Cc1ccccc1O2	-1.2	-2.4	-0.6	nt	-2.8
